Assay results taken from PubChem BioAssay (NCI).
Where “and” joins values, the source holds several entries; their conditions need not be identical. Equal entries are not always repeated. Compounds without any hit were thinned out: in the full panel of roughly 83,000, 20% have a hit.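 Cells were grown in 96-well plates and exposed to the test compound at a single concentration for 48 hours; results are reported as percent growth, with values below 10 considered active.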 Calls of active or inactive are those of the source.

Columns and labels:
Test in all cases: NCI-60 one-dose screen, 48 h (100 = growth as untreated, 0 = no growth, -100 = all killed)
Conditions in all cases: 10 µM unless noted
SK-MEL-2 melanoma = test system: SK-MEL-2 melanoma
EKVX NSCLC = test system: EKVX NSCLC
SN12C renal = test system: SN12C renal
TK-10 renal = test system: TK-10 renal
ACHN renal = test system: ACHN renal
CAKI-1 renal = test system: CAKI-1 renal
A498 renal = test system: A498 renal
CCRF-CEM leukemia = test system: CCRF-CEM leukemia
MOLT-4 leukemia = test system: MOLT-4 leukemia
SR leukemia = test system: SR leukemia
RPMI-8226 leukemia = test system: RPMI-8226 leukemia
OVCAR-8 ovarian = test system: OVCAR-8 ovarian
OVCAR-5 ovarian = test system: OVCAR-5 ovarian
OVCAR-4 ovarian = test system: OVCAR-4 ovarian
SK-OV-3 ovarian = test system: SK-OV-3 ovarian
OVCAR-3 ovarian = test system: OVCAR-3 ovarian
NCI/ADR-RES ovarian = test system: NCI/ADR-RES ovarian
UO-31 renal = test system: UO-31 renal
IGROV1 ovarian = test system: IGROV1 ovarian
HS 578T breast = test system: HS 578T breast

Measured: growth

Cc1cc(=NO)cc(C)n1O
inactive: SK-MEL-2 melanoma 113% | EKVX NSCLC 105% | SN12C renal 100% | TK-10 renal 84.7% | ACHN renal 117% | CAKI-1 renal 109% | A498 renal 93.9% | CCRF-CEM leukemia 80.9% | MOLT-4 leukemia 96.6% | SR leukemia 72.5% | RPMI-8226 leukemia 103% | OVCAR-8 ovarian 111% | OVCAR-5 ovarian 117% | OVCAR-4 ovarian 106% | SK-OV-3 ovarian 104% | OVCAR-3 ovarian 104% | NCI/ADR-RES ovarian 114%

N#Cc1ccc(/C=C/C(=O)c2ccccc2)cc1
-35.1% (active) and 29.4% (inactive): MOLT-4 leukemia
active: UO-31 renal -37.5% | SR leukemia -63.9% | RPMI-8226 leukemia -35.6% and -54.9%
17.6% (inactive) and 3.61% (active): CCRF-CEM leukemia
inactive: SK-MEL-2 melanoma 90.7% | EKVX NSCLC 95.9% and 111% | SN12C renal 96.2% and 92.6% | TK-10 renal 98.9% and 55.8% | ACHN renal 112% and 92.9% | A498 renal 112% and 84.1% | OVCAR-8 ovarian 98.9% and 98.8% | OVCAR-5 ovarian 108% and 91.1% | OVCAR-4 ovarian 95.2% and 103% | SK-OV-3 ovarian 123% and 106% | OVCAR-3 ovarian 55.4% and 75.5% | NCI/ADR-RES ovarian 111% and 95.8%

CC1=CC(=O)C=CC1=Nc1ccc(N(C)C)cc1
66.5% (inactive) and -4.07% (active): RPMI-8226 leukemia
69.4% (inactive) and -93.6% (active): OVCAR-3 ovarian
inactive: SK-MEL-2 melanoma 44.6% | SN12C renal 90.6% and 46.4% | TK-10 renal 126% and 115% | ACHN renal 96.6% and 55.3% | CAKI-1 renal 87.1% and 67.3% | MOLT-4 leukemia 50.4% and 12% | SR leukemia 29.3% | OVCAR-8 ovarian 85.7% and 52% | OVCAR-5 ovarian 140% and 83.9% | OVCAR-4 ovarian 44.9% and 21.1% | SK-OV-3 ovarian 94.2% and 71.8% | IGROV1 ovarian 88.5% and 49.4% | NCI/ADR-RES ovarian 78.1% and 37.9%
active: EKVX NSCLC -44.9% | CCRF-CEM leukemia -28.7%

O=C1C2=C(Nc3cc(Cl)ccc3N2)OC1c1c[nH]c2ccc(COc3ccccc3)cc12 (stereo not drawn)
inactive: SK-MEL-2 melanoma 86.7% | EKVX NSCLC 55% | SN12C renal 71.3% | TK-10 renal 71.6% | ACHN renal 60% | A498 renal 102% | MOLT-4 leukemia 77.3% | SR leukemia 85.4% | RPMI-8226 leukemia 59.3% | OVCAR-8 ovarian 46.9% | OVCAR-5 ovarian 88.2% | OVCAR-4 ovarian 31.8% | OVCAR-3 ovarian 55.1% | HS 578T breast 29.6% | NCI/ADR-RES ovarian 51.4%

COC(=O)c1nc(=S)[nH]c(C(=O)OC)c1C(=O)c1ccc(OC)cc1
inactive: SK-MEL-2 melanoma 104% | EKVX NSCLC 107% | SN12C renal 98.5% | UO-31 renal 86.8% | TK-10 renal 110% | ACHN renal 105% | CCRF-CEM leukemia 101% | MOLT-4 leukemia 107% | SR leukemia 105% | RPMI-8226 leukemia 111% | OVCAR-8 ovarian 109% | OVCAR-5 ovarian 103% | OVCAR-4 ovarian 112% | SK-OV-3 ovarian 149% | OVCAR-3 ovarian 119% | HS 578T breast 76.1% | NCI/ADR-RES ovarian 99.8%

Nc1ccccc1SC1CC(=O)N(c2ccc(I)cc2)C1=O (stereo not drawn)
inactive: SK-MEL-2 melanoma 86.9% | EKVX NSCLC 90.6% | SN12C renal 91.8% | TK-10 renal 106% | ACHN renal 86% | CAKI-1 renal 81.7% | A498 renal 108% | MOLT-4 leukemia 81.5% | SR leukemia 68.6% | RPMI-8226 leukemia 85.1% | OVCAR-8 ovarian 87.8% | OVCAR-5 ovarian 90.3% | OVCAR-4 ovarian 93.8% | SK-OV-3 ovarian 95.5% | OVCAR-3 ovarian 87.1% | HS 578T breast 88.6% | NCI/ADR-RES ovarian 91.6%

CC(=O)Oc1ccc(C2(c3ccc(OC(C)=O)cc3)C(=O)Nc3ccccc32)cc1
inactive: SK-MEL-2 melanoma 90.4% and 80.7% | EKVX NSCLC 86% and 85.8% | SN12C renal 17.7% and 16% | TK-10 renal 18.3% and 35.6% | ACHN renal 67.6% and 63% | A498 renal 107% and 111% | MOLT-4 leukemia 71.4% and 97.6% | RPMI-8226 leukemia 108% and 75.1% | OVCAR-8 ovarian 27.1% and 25.5% | OVCAR-5 ovarian 103% and 89.5% | SK-OV-3 ovarian 115% and 114% | IGROV1 ovarian 65% and 46.1%
16.6% (inactive) and -4.21% (active): NCI/ADR-RES ovarian
active: OVCAR-4 ovarian 6.67% and -15.3% | OVCAR-3 ovarian -1.41% and -3.11% | HS 578T breast -18.5% and -15.5%

CCCCCc1cc[n+](CC(=O)c2ccccc2)cc1
inactive: SK-MEL-2 melanoma 101% and 104% | EKVX NSCLC 90.4% | SN12C renal 99.8% and 103% | TK-10 renal 120% and 101% | ACHN renal 102% | CAKI-1 renal 98.7% | A498 renal 87.5% and 85.7% | MOLT-4 leukemia 104% and 109% | SR leukemia 115% and 100% | RPMI-8226 leukemia 104% and 107% | OVCAR-8 ovarian 97.2% and 99.3% | OVCAR-5 ovarian 97.6% and 101% | OVCAR-4 ovarian 110% and 85.2% | SK-OV-3 ovarian 101% and 105% | IGROV1 ovarian 91.6% and 108% | OVCAR-3 ovarian 94.9% and 105% | HS 578T breast 106% | NCI/ADR-RES ovarian 98.6% and 103%

O=[N+]([O-])c1cccc2ccc(N/N=C/c3ccccc3O)nc12
6.55% (active) and 93.4% (inactive): RPMI-8226 leukemia
inactive: SK-MEL-2 melanoma 149% and 75% | EKVX NSCLC 78.8% and 82.1% | SN12C renal 96.4% and 98.5% | TK-10 renal 150% and 120% | ACHN renal 68.4% and 103% | CAKI-1 renal 80.3% | A498 renal 92.8% and 95% | MOLT-4 leukemia 16.6% and 57% | SR leukemia 60.4% | OVCAR-8 ovarian 91.9% and 95% | OVCAR-5 ovarian 113% and 116% | OVCAR-4 ovarian 93.3% and 100% | SK-OV-3 ovarian 108% and 111% | OVCAR-3 ovarian 40.5% and 101% | HS 578T breast 83.6% and 98.7% | NCI/ADR-RES ovarian 59% and 106%
active: IGROV1 ovarian -10.5%

Cc1c(Cl)cc(Cl)c(N)c1Cl
inactive: SK-MEL-2 melanoma 104% | EKVX NSCLC 103% | SN12C renal 117% | UO-31 renal 92.6% | TK-10 renal 109% | ACHN renal 115% | A498 renal 91% | CCRF-CEM leukemia 95.5% | MOLT-4 leukemia 110% | SR leukemia 117% | RPMI-8226 leukemia 98.1% | OVCAR-8 ovarian 104% | OVCAR-5 ovarian 107% | OVCAR-4 ovarian 108% | IGROV1 ovarian 114% | OVCAR-3 ovarian 112% | NCI/ADR-RES ovarian 105%

CC(=O)Oc1cc(C(C)C)c(OCCN(C)C)cc1C
inactive: SK-MEL-2 melanoma 116% and 119% | EKVX NSCLC 107% | SN12C renal 96.7% and 97.6% | TK-10 renal 112% and 121% | ACHN renal 99.4% | CAKI-1 renal 91.9% and 95.3% | A498 renal 98.3% and 97.4% | CCRF-CEM leukemia 113% and 99.6% | MOLT-4 leukemia 117% and 105% | SR leukemia 107% | RPMI-8226 leukemia 123% and 105% | OVCAR-5 ovarian 92.7% | OVCAR-4 ovarian 111% and 114% | SK-OV-3 ovarian 115% and 101% | IGROV1 ovarian 110% and 112% | OVCAR-3 ovarian 125% and 119% | HS 578T breast 99.2% and 97.7% | NCI/ADR-RES ovarian 99.5% and 111%
-70.9% (active) and 99% (inactive): OVCAR-8 ovarian

C=CCN1C(=O)c2ccccc2C1=O
inactive: SK-MEL-2 melanoma 101% | EKVX NSCLC 104% | SN12C renal 87.4% | UO-31 renal 78.3% | TK-10 renal 98.3% | ACHN renal 102% | A498 renal 92% | CCRF-CEM leukemia 93.3% | MOLT-4 leukemia 102% | SR leukemia 99.9% | RPMI-8226 leukemia 92.9% | OVCAR-8 ovarian 97.5% | OVCAR-5 ovarian 102% | OVCAR-4 ovarian 107% | IGROV1 ovarian 98.7% | OVCAR-3 ovarian 110% | HS 578T breast 99.8% | NCI/ADR-RES ovarian 96%

COc1cc2c(cc1O)C(=O)CCCC2
inactive: SK-MEL-2 melanoma 98% | EKVX NSCLC 81.6% | SN12C renal 111% | TK-10 renal 110% | ACHN renal 96.9% | CAKI-1 renal 73.3% | A498 renal 116% | CCRF-CEM leukemia 97.7% | MOLT-4 leukemia 83.9% | SR leukemia 102% | RPMI-8226 leukemia 104% | OVCAR-8 ovarian 117% | OVCAR-5 ovarian 92.8% | OVCAR-4 ovarian 93.6% | SK-OV-3 ovarian 108% | OVCAR-3 ovarian 101% | HS 578T breast 110% | NCI/ADR-RES ovarian 94.5%

CC(=O)Oc1ccc(C(c2ccc(OC(C)=O)cc2)c2ccccn2)cc1
inactive: SK-MEL-2 melanoma 107% and 94.3% | EKVX NSCLC 82.5% and 87.8% | SN12C renal 29.3% and 30.9% | TK-10 renal 77.1% and 86.1% | ACHN renal 82.5% and 81.1% | CAKI-1 renal 100% and 117% | A498 renal 91.1% | CCRF-CEM leukemia 98.8% and 90.9% | MOLT-4 leukemia 93.3% and 103% | SR leukemia 95.1% and 98% | RPMI-8226 leukemia 82.9% and 104% | OVCAR-8 ovarian 48.7% | OVCAR-5 ovarian 109% and 27% | SK-OV-3 ovarian 119% | IGROV1 ovarian 69% and 79.3% | OVCAR-3 ovarian 61.3% and 71% | HS 578T breast 31.2% | NCI/ADR-RES ovarian 49.9% and 34.3%
active: OVCAR-4 ovarian -9.93% and -15.5%
